About 79,000 compounds went through this panel and 15% of them were active in at least one assay; those are over-represented in the sample as a whole. Calls of active or inactive are those of the source. Rule as the data show it: active = growth inhibition above about 70%; inactive = the rest.
Key:
[1] = NCI Yeast Anticancer Drug Screen. Data for the rad52 strain (AID 147);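 also: 0% = growth of vehicle-treated control cultures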; conditions: S. cerevisiae rad52 mutant growth inhibition, active compounds read high
Method in brief: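 DNA repair-defective yeast; compound exposure; growth scored against vehicle controls.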

[2] = NCI Yeast Anticancer Drug Screen. Data for the wt1 strain (AID 149);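 also: 0% = growth of vehicle-treated wt1 cultures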; conditions: S. cerevisiae wt1 strain (SPY 50644) growth inhibition, active compounds read high
Method in brief: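 Vehicle-normalised growth inhibition; strain wt1; compound exposure.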

[3] = NCI Yeast Anticancer Drug Screen. Data for the rad50EPP+ strain (AID 151);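 also: 0% = growth of vehicle-treated control cultures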; conditions: S. cerevisiae rad50 mutant strain, active compounds read high
Method in brief: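 rad50EPP+ yeast treated with test compounds. Readout: growth vs vehicle control.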

[4] = NCI Yeast Anticancer Drug Screen. Data for the mgt1 strain (AID 153); conditions: S. cerevisiae mgt1 mutant growth inhibition, active compounds read high
Method in brief: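 Growth inhibition relative to vehicle controls was scored for the mgt1 yeast strain after compound exposure.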

[5] = NCI Yeast Anticancer Drug Screen. Data for the rad50 strain (AID 155);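 also: 0% = growth of vehicle-only cultures of the same strain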; conditions: S. cerevisiae rad50 strain growth inhibition, active compounds read high
Method in brief: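 A DNA repair-deficient yeast mutant serves as the test organism; compound-induced growth inhibition is calculated against vehicle-treated cells.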

[6] = NCI Yeast Anticancer Drug Screen. Data for the mec2-1 strain (AID 157); conditions: S. cerevisiae mec2-1 strain, active compounds read high
Method in brief: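 Growth inhibition is read against vehicle-treated controls after compound exposure of the mec2-1 yeast strain, which is defective in DNA damage repair or cell cycle control.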

[7] = NCI Yeast Anticancer Drug Screen. Data for the rad14 strain (AID 159);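 also: 0% = growth of vehicle-treated control cultures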; conditions: S. cerevisiae rad14 strain growth inhibition, active compounds read high
Method in brief: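 Vehicle-treated cultures served as the baseline for growth inhibition of a DNA repair-mutant yeast strain exposed to each compound.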

[8] = NCI Yeast Anticancer Drug Screen. Data for the sgs1 mgt1 strain (AID 161);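 also: 0% = growth of cultures given vehicle only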; conditions: S. cerevisiae sgs1 mgt1 strain, active compounds read high
Method in brief: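 This yeast growth screen uses a strain with defined DNA-repair lesions; compound-treated growth is compared with vehicle-treated growth.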

[9] = NCI Yeast Anticancer Drug Screen. Data for the CLN2oe strain (AID 163);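 also: 0% = growth of vehicle-only control cultures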; conditions: S. cerevisiae CLN2oe strain, active compounds read high
Method in brief: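 Compound-treated yeast; growth vs vehicle ctrl = % inhibition. Genetically altered strain (cell-cycle control).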

[10] = NCI Yeast Anticancer Drug Screen. Data for the cln2 rad14 strain (AID 165);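 also: 0% = growth equal to vehicle treated cultures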; conditions: S. cerevisiae cln2 rad14 strain, active compounds read high
Method in brief: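 Growth inhibition, relative to vehicle-treated controls, is the read-out. The test organism is a yeast strain with defined genetic alterations, cln2 rad14.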

[11] = NCI Yeast Anticancer Drug Screen. Data for the bub3 strain (AID 167); conditions: S. cerevisiae bub3 mutant strain, active compounds read high
Method in brief: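 Inhibition values come from growth of compound-treated mutant yeast normalised to vehicle-treated controls.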

[12] = NCI Yeast Anticancer Drug Screen. Data for the wt2 strain (AID 169);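 also: 0% = growth of vehicle-treated yeast cultures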; conditions: S. cerevisiae wt2 strain growth inhibition, active compounds read high
Method in brief: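 Compound exposure of yeast; growth compared with vehicle controls; inhibition reported.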

[13] = NCI Yeast Anticancer Drug Screen. Data for the sgs1 strain (AID 173);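 also: 0% = growth of vehicle-only control cultures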; conditions: S. cerevisiae sgs1 mutant, active compounds read high
Method in brief: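 Compounds applied to genetically altered yeast; growth compared with vehicle-treated cultures to give % inhibition.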

[14] = NCI Yeast Anticancer Drug Screen. Data for the mlh1 rad18 strain (AID 175); conditions: S. cerevisiae mlh1 rad18 strain growth inhibition, active compounds read high
Method in brief: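 Cells of a genetically altered yeast strain, deficient in DNA damage repair, were treated with compound. Their growth was then compared with that of vehicle-treated cultures to give inhibition.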

[15] = NCI Yeast Anticancer Drug Screen. Data for the rad18 strain (AID 177); conditions: S. cerevisiae rad18 mutant growth inhibition, active compounds read high
Method in brief: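 Compounds are applied to a repair-deficient yeast strain, and growth is compared with that of vehicle-treated cultures to give percent inhibition.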

[16] = NCI Yeast Anticancer Drug Screen. Data for the mlh1 strain (AID 171);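 also: 0% = growth of vehicle-treated control cultures of the same strain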; conditions: S. cerevisiae mlh1 strain growth inhibition, active compounds read high
Method in brief: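 Compounds are applied to a genetically altered yeast strain, and its growth is compared with that of vehicle-treated cultures to give percent inhibition.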

[17] = at 5.0 µM (retest, dose inferred, filed as 0.5)
[18] = at 50.0 µM (retest, dose inferred, filed as 5.0)

Measured: growth inhibition

COc1cc(/C=C2\NC(=O)N(/C=C3\C(=O)Oc4ccccc4C3=O)C2=O)ccc1O
inactive: [1]; at 1.2 µM -3% | [1]; at 3.7 µM 1% | [1]; at 11.0 µM 16% | [2]; at 1.2 µM 2% | [2]; at 3.7 µM 3% | [2]; at 11.0 µM 3% | [2]; at 33.0 µM 63% | [3]; at 1.2 µM -1% | [3]; at 3.7 µM -1% | [3]; at 11.0 µM 1% | [3]; at 33.0 µM 4% | [3]; at 100.0 µM 3% | [4]; at 1.2 µM -3% | [4]; at 3.7 µM -3% | [4]; at 11.0 µM 4% | [4]; at 33.0 µM 62% | [5]; at 1.2 µM -6% | [5]; at 3.7 µM -17% | [5]; [17] -1% | [5]; at 11.0 µM -9% | [6]; at 1.2 µM -1% | [6]; at 3.7 µM -3% | [6]; [17] -4% | [6]; at 11.0 µM 5% | [6]; at 33.0 µM 68% | [7]; at 1.2 µM -2% | [7]; at 3.7 µM -2% | [7]; at 11.0 µM 3% | [7]; at 33.0 µM 64% | [8]; [17] -11% | [9]; at 1.2 µM 0% | [9]; at 3.7 µM 1% | [9]; at 11.0 µM 15% | [10]; [17] 38% | [11]; at 1.2 µM -3% | [11]; at 3.7 µM -2% | [11]; [17] -16% | [11]; at 11.0 µM 1% | [11]; at 33.0 µM 69% | [12]; at 1.2 µM -1% | [12]; at 3.7 µM 0% | [12]; at 11.0 µM 7% | [13]; at 1.2 µM -1% | [13]; at 3.7 µM -1% | [13]; at 11.0 µM 14% | [14]; [17] 4% | [15]; at 1.2 µM -1% | [15]; at 3.7 µM -3% | [15]; at 11.0 µM -1%
active: [1]; at 33.0 µM 79% | [1]; at 100.0 µM 96% | [2]; at 100.0 µM 95% | [4]; at 100.0 µM 94% | [5]; at 33.0 µM 75% | [5]; [18] 95% | [5]; at 50.0 µM 88.4% | [5]; at 100.0 µM 95% | [6]; [18] 97% | [6]; at 50.0 µM 77.5% | [6]; at 100.0 µM 96% | [7]; at 100.0 µM 93% | [8]; [18] 92% | [8]; at 50.0 µM 93.9% | [9]; at 33.0 µM 86% | [9]; at 100.0 µM 96% | [10]; [18] 94% | [10]; at 50.0 µM 90% | [11]; [18] 90% | [11]; at 50.0 µM 90.8% | [11]; at 100.0 µM 93% | [12]; at 33.0 µM 87% | [12]; at 100.0 µM 98% | [13]; at 33.0 µM 89% | [13]; at 100.0 µM 97% | [14]; [18] 95% | [14]; at 50.0 µM 89.5% | [15]; at 33.0 µM 77% | [15]; at 100.0 µM 94%

Cc1csc(=S)n1OC(=O)NC1CCCCC1
inactive: [1]; at 1.2 µM -54% | [1]; at 3.7 µM 63% | [2]; at 1.2 µM -5% | [3]; at 1.2 µM -23% | [4]; at 1.2 µM 18% | [5]; at 1.2 µM -2% | [6]; at 1.2 µM -11% | [6]; [17] -3% | [7]; at 1.2 µM -8% | [8]; [17] 32% | [9]; at 1.2 µM -6% | [11]; at 1.2 µM 3% | [12]; at 1.2 µM -23% | [16]; at 1.2 µM 8% | [15]; at 1.2 µM -11%
active: [1]; at 11.0 µM 99% | [1]; at 33.0 µM 99% | [1]; at 100.0 µM 99% | [2]; at 3.7 µM 97% | [2]; at 11.0 µM 99% | [2]; at 33.0 µM 100% | [2]; at 100.0 µM 99% | [3]; at 3.7 µM 99% | [3]; at 11.0 µM 99% | [3]; at 33.0 µM 99% | [3]; at 100.0 µM 99% | [4]; at 3.7 µM 99% | [4]; at 11.0 µM 100% | [4]; at 33.0 µM 100% | [4]; at 100.0 µM 99% | [5]; at 3.7 µM 98% | [5]; [17] 94% | [5]; at 11.0 µM 99% | [5]; at 33.0 µM 98% | [5]; [18] 98% | [5]; at 50.0 µM 92.5% | [5]; at 100.0 µM 98% | [6]; at 3.7 µM 93% | [6]; at 11.0 µM 99% | [6]; at 33.0 µM 93% | [6]; [18] 99% | [6]; at 50.0 µM 94.2% | [6]; at 100.0 µM 95% | [7]; at 3.7 µM 96% | [7]; at 11.0 µM 99% | [7]; at 33.0 µM 99% | [7]; at 100.0 µM 98% | [8]; [18] 96% | [8]; at 50.0 µM 93.5% | [9]; at 3.7 µM 99% | [9]; at 11.0 µM 100% | [9]; at 33.0 µM 100% | [9]; at 100.0 µM 100% | [10]; [17] 83% | [10]; [18] 98% | [10]; at 50.0 µM 92.2% | [11]; at 3.7 µM 99% | [11]; [17] 99% | [11]; at 11.0 µM 99% | [11]; at 33.0 µM 100% | [11]; [18] 97% | [11]; at 50.0 µM 91.8% | [11]; at 100.0 µM 99% | [12]; at 3.7 µM 97% | [12]; at 11.0 µM 99% | [12]; at 33.0 µM 99% | [12]; at 100.0 µM 99% | [16]; at 3.7 µM 99% | [16]; at 11.0 µM 100% | [16]; at 33.0 µM 99% | [16]; at 100.0 µM 98% | [14]; [17] 97% | [14]; [18] 98% | [14]; at 50.0 µM 92.1% | [15]; at 3.7 µM 94% | [15]; at 11.0 µM 98% | [15]; at 33.0 µM 98% | [15]; at 100.0 µM 98%

Source: PubChem BioAssay (NCI)
